Laboratory results taken from PubChem BioAssay (Tox21).
Where “and” joins values, the source holds several entries; their conditions need not be identical. Equal entries are not always repeated. Calls of active or inactive are those of the source. Unless noted, calls come from the whole dose curve; as a rule, active = well fitted curve in the direction sought with a large enough effect in the repeat runs; inconclusive = weak or mixed curves; inactive = no such curve, though single readings can be large; an effect the other way counts as inactive or inconclusive.

Legend:
[1] = qHTS assay for small molecules that induce genotoxicity in human embryonic kidney cells expressing luciferase-tagged ATAD5 (AID 651632); note: nearly all actives have a fitted effect of over 15% in size
Procedure, shortened: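 Test compounds were delivered by pin tool onto HEK293T reporter cells (2,000/well) expressing ATAD5 fused to luciferase. After 16 hr at 37C, 5% CO2, Amplite was added for 30 min at room temperature and luminescence was measured.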

[2] = qHTS assay for small molecule agonists of the p53 signaling pathway - cell viability (AID 651633; calls by dose curve; note: nearly all actives have a fitted effect of over 30% in size; note: potency is the fitted concentration of half-maximal effect)
Procedure, shortened: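 p53RE-bla cells, seeded at 4,000 per well and rested 5 h at 37 C/5% CO2, received compounds in DMSO for 16 h at 37 C. CellTiter-Glo was then added, and luminescence was read after 30 min at room temperature to gauge cytotoxicity.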

[3] = qHTS assay for small molecules that induce genotoxicity in human embryonic kidney cells expressing luciferase-tagged ATAD5 - cell viability (AID 651634; calls by dose curve; note: nearly all actives have a fitted effect of over 25% in size; note: potency is the fitted concentration of half-maximal effect)
Procedure, shortened: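 Quantitative high-throughput format. HEK293T cells expressing ATAD5 fused to luciferase were plated at 2,000 cells/well and treated 15.5 hr with compound versus DMSO. Viability was determined by fluorescent live-cell protease substrate, 30 min at 37C.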

[4] = qHTS assay for small molecule disruptors of the mitochondrial membrane potential - cell viability (AID 720634; calls by dose curve;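 note: human HepG2 liver cancer cells; nearly all actives have a fitted effect of over 20% in size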)
Procedure, shortened: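 Same-well counter-screen: following the MMP dye addition, CellTiter-Glo was added to 1 hr compound-treated HepG2 cells and luminescence read after 30 min at room temperature.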

[5] = qHTS assay for small molecule disruptors of the mitochondrial membrane potential (AID 720635); note: potency is the fitted concentration of half-maximal effect
Procedure, shortened: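 HepG2 cells (2,000/well) attached overnight at 37C, then took compound for 1 hr at 37C, 5% CO2. Mito-MPS dye was added for 30 min; fluorescence was read at 490/535 nm (monomers) and 540/590 nm (aggregates).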

[6] = qHTS assay to test for compound auto fluorescence at 590 nm (red) in HepG2 cells (AID 720674)
Procedure, shortened: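 Intrinsic compound fluorescence in the red window (Ex/Em 540/590 nm) is measured in attached HepG2 cells exposed for 1 hr, DMSO vehicle as baseline, benchmarked to Rose Bengal sodium.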

[7] = qHTS assay to test for compound auto fluorescence at 535 nm (green) in HepG2 cells (AID 720675)
[8] = qHTS assay to test for compound auto fluorescence at 460 nm (blue) in HEK293 cells (AID 720678)
Procedure, shortened: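 Blue read-out at excitation 405 nm and emission 460 nm follows overnight compound exposure of HEK293 cells at 37C in 5% CO2. Activity is given as auto fluorescence equivalency to triamterene.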

[9] = qHTS assay to test for compound auto fluorescence at 590 nm (red) in HEK293 cells (AID 720679)
Procedure, shortened: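 Red channel, Ex/Em 540/590nm; signal expressed as equivalency to Rose Bengal sodium. HEK293, 2,000 cells/well, 10% dialyzed FBS; 23 nL compound pinned after 4-5 hr attachment; overnight 37C/5% CO2 before reading.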

[10] = qHTS assay to test for compound auto fluorescence at 535 nm (green) in HEK293 cells (AID 720680)
[11] = qHTS assay to test for compound auto fluorescence at 460 nm (blue) in HEK293 cell free culture (AID 720681)
Procedure, shortened: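 Test compounds were pinned into cell-free culture medium (DMEM with 10% FBS) and fluorescence was read directly at Ex/Em 405/460 nm. Signals were expressed as fluorescence equivalents of triamterene, with DMSO vehicle as control.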

[12] = qHTS assay to test for compound auto fluorescence at 535 nm (green) in HEK293 cell free culture (AID 720682)
Procedure, shortened: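 Steps: dispense DMEM/10% FBS into empty wells; pin in compound or DMSO; measure fluorescence at 485/535 nm. Values are fluorescein equivalents.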

[13] = qHTS assay to test for compound auto fluorescence at 590 nm (red) in HEK293 cell free culture (AID 720683)
Procedure, shortened: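 Tox21 10K library compounds were pinned into cell-free DMEM with 10% FBS and fluorescence was read at excitation 540 nm. Activity is expressed as Rose Bengal sodium equivalency.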

[14] = qHTS assay to test for compound auto fluorescence at 590 nm (red) in HepG2 cell free culture (AID 720684)
Procedure, shortened: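 Ex 540 / Em 590 nm read of compound in cell-free MEM (10% FBS). Rose Bengal sodium reference.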

[15] = qHTS assay to test for compound auto fluorescence at 460 nm (blue) in HepG2 cell free culture (AID 720685)
Procedure, shortened: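 Cell-free plates of MEM plus 10% FBS received 23 nL compound or DMSO vehicle; blue-channel (405/460 nm) intensity scored against triamterene as reference fluorophore.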

[16] = qHTS assay to test for compound auto fluorescence at 535 nm (green) in HepG2 cell free culture (AID 720686)
[17] = qHTS assay to test for compound auto fluorescence at 460 nm (blue) in HepG2 cells (AID 720687)
Procedure, shortened: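 Cells (2,000/well in MEM with 10% FBS) attached overnight at 37 C, then were exposed to compound or DMSO for 1 hr at 37 C, 5% CO2. Fluorescence read at Ex/Em 405/460 nm, expressed as triamterene-equivalent signal.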

[18] = biological target: Glucocorticoid receptor (Homo sapiens) (UniProt P04150); assay: qHTS assay to identify small molecule agonists of the glucocorticoid receptor (GR) signaling pathway (AID 720691; active = well fitted activation curve with a large enough effect in the signal ratio in the repeat runs, not every such curve was filed as active; inconclusive = weak or mixed curves, or effect the other way; inactive = no such curve, though single readings can be large or run the other way; the % refers to the signal ratio; note: potency is the fitted concentration of half-maximal effect); conditions: GR-bla HeLa, beta-lactamase reporter ratio, 18 h; activation: at 62.4 µM (top of the series)
Sequence of Glucocorticoid receptor (Homo sapiens) (P04150 whole entry, looked up): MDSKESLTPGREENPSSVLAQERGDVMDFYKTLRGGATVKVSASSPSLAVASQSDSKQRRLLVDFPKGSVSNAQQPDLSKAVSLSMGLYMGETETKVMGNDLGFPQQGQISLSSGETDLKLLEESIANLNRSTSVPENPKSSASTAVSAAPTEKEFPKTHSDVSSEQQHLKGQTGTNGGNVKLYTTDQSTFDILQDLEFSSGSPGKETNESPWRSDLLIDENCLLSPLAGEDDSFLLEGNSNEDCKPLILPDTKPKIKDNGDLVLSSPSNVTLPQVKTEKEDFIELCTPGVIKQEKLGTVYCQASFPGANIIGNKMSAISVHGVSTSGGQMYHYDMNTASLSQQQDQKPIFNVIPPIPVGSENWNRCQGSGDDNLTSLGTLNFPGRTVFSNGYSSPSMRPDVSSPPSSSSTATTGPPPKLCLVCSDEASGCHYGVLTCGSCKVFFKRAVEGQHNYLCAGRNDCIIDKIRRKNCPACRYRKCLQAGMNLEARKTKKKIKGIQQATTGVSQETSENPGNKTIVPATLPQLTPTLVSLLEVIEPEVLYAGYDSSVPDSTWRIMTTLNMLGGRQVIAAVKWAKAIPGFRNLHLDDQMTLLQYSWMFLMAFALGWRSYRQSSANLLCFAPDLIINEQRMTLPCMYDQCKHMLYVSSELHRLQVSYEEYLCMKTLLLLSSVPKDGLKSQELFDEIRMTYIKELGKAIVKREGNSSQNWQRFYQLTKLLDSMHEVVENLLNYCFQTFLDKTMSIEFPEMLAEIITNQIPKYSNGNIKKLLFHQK
Procedure, shortened: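 A HeLa cervical cancer line expressing GR and a glucocorticoid response element-driven beta-lactamase gene is treated with compounds for 18 h; LiveBLAzer B/G FRET substrate is then applied and fluorescence read.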

[19] = biological target: Glucocorticoid receptor (Homo sapiens) (UniProt P04150); assay: qHTS assay to identify small molecule antagonists of the glucocorticoid receptor (GR) signaling pathway (AID 720692; active = well fitted inhibition curve with a large enough effect in the signal ratio in the repeat runs, not every such curve was filed as active; inconclusive = weak or mixed curves, or effect the other way; inactive = no such curve, though single readings can be large or run the other way; the % refers to the signal ratio)
Procedure, shortened: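 GRE-bla HeLa line, dex-stimulated (5 nM final). Compound exposure 18 h, 37 C. Beta-lactamase FRET read after 2 h RT substrate.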

Measured: Potency

CC(/C=C/C=C(\C)C(=O)O[C@@H]1O[C@H](CO[C@@H]2O[C@H](CO)[C@@H](O)[C@H](O)[C@H]2O)[C@@H](O)[C@H](O)[C@H]1O)=C\C=C\C=C(C)\C=C\C=C(/C)C(=O)O[C@@H]1O[C@H](CO[C@@H]2O[C@H](CO)[C@@H](O)[C@H](O)[C@H]2O)[C@@H](O)[C@H](O)[C@H]1O
not listed: [19]
inactive: all other assays above

CC(C)(C)NCC(O)CSc1nc(-c2ccc(C(N)=O)s2)cs1 (stereo not given)
active: [5] 13.3 µM
inactive: all other assays above

CCCCCCCCCCCCCCCCCCCCCCO
inactive: all assays above

CC(=O)OCC(=O)[C@@]1(O)[C@H](C)C[C@H]2[C@@H]3C[C@H](F)C4=CC(=O)C=C[C@]4(C)[C@H]3[C@@H](O)C[C@@]21C
active: [18] 26.8 nM [inconclusive]
not listed: [19]
inactive: all other assays above

O=C(O)C1=C(CSc2nnnn2CS(=O)(=O)O)CS[C@@H]2[C@H](NC(=O)[C@H](O)c3ccccc3)C(=O)N12
inactive: all assays above

CCC(C)[C@H]1O[C@]2(C=C[C@@H]1C)C[C@@H]1C[C@@H](C/C=C(\C)[C@@H](O[C@H]3C[C@H](OC)[C@@H](O[C@H]4C[C@H](OC)[C@H](NC(C)=O)[C@H](C)O4)[C@H](C)O3)[C@@H](C)/C=C/C=C3\CO[C@@H]4[C@H](O)C(C)=C[C@@H](C(=O)O1)[C@]34O)O2 (stereo not given in full)
active: [2] 2.98 µM and 11.9 µM | [3] 6.68 µM and 10.6 µM | [5] 3.76 µM and 11.9 µM
not listed: [19]
inactive: all other assays above

O=[N+]([O-])O[C@@H]1CO[C@H]2[C@@H]1OC[C@@H]2O
inactive: all assays above

CC(=O)O[C@H]1C(=O)[C@@]2(C)[C@H]([C@H](OC(=O)c3ccccc3)[C@]3(O)C[C@H](OC(=O)[C@H](O)[C@@H](NC(=O)c4ccccc4)c4ccccc4)C(C)=C1C3(C)C)[C@]1(OC(C)=O)CO[C@@H]1C[C@@H]2O
active: [3] 18.8 nM | [5] 0.944 µM
inactive: all other assays above

CC(C)CCC[C@@H](C)[C@H]1CC(=O)C2=C3CC[C@H]4C[C@@H](O)CC[C@]4(C)[C@H]3CC[C@@]21C
not listed: [5] | [19]
inactive: all other assays above

S=C=Nc1ccc(N=C=S)cc1
not listed: [5] | [18] | [19]
inactive: all other assays above

CCCCCCCCCCCCCCCC(=O)OCCC1CCN(CCCN2c3ccccc3Sc3ccc(S(=O)(=O)N(C)C)cc32)CC1
not listed: [5]
inactive: all other assays above

CC(=O)N=c1sc(S(N)(=O)=O)nn1C
not listed: [5]
inactive: all other assays above

CC1=C(/C=C/C(C)=C/C=C/C(C)=C/C=C/C=C(C)/C=C/C=C(C)/C=C/C2=C(C)C(=O)CCC2(C)C)C(C)(C)CCC1=O
not listed: [5] | [19]
inactive: all other assays above

O=C(O)[C@@H](O)[C@H](O)[C@H](O)[C@@H](O)C(=O)O (tested in a mixture with another compound)
not listed: [5] | [18] | [19]
inactive: all other assays above

NC(=O)C[C@@H](N)C(=O)O
not listed: [5]
inactive: all other assays above

CN(C)CC/C=C1/c2ccccc2CSc2ccccc21
not listed: [5] | [19]
inactive: all other assays above

S=C1SCN(Cc2ccccc2)CN1Cc1ccccc1
not listed: [5] | [18] | [19]
inactive: all other assays above

CC(CN1c2ccccc2Sc2ccc(S(=O)(=O)N(C)C)cc21)N(C)C (stereo not given)
not listed: [5]
inactive: all other assays above

COc1cc(NCCCC(C)N)c2ncccc2c1 (stereo not given)
not listed: [5] | [19]
inactive: all other assays above

CC(=O)N[C@@H]([C@@H](O)[C@H](O)[C@H](O)CO)[C@@H](O)CC(=O)C(=O)O
not listed: [5]
inactive: all other assays above

CCN1C(=O)NC(c2ccccc2)C1=O (stereo not given)
not listed: [5]
inactive: all other assays above

C[C@H]1[C@@H](OC(=O)CCC(=O)O)O[C@@H]2OC3(C)CC[C@H]4[C@H](C)CC[C@@H]1[C@@]24OO3
active: [3] 2370 nM
not listed: [5] | [19]
inactive: all other assays above

N[C@H](CC(=O)O)C(=O)O
not listed: [5] | [19]
inactive: all other assays above

CCCCCCCCCCCC(=O)N(CCO)CCO
not listed: [5] | [19]
inactive: all other assays above

COc1cc(Br)c(C[N+]2(CCOCCC3CCC4CC3C4(C)C)CCOCC2)cc1OC (stereo not given)
not listed: [5] | [19]
inactive: all other assays above

C[C@@H]1C[C@H]2C3C[C@H](F)C4=CC(=O)C=CC4(C)[C@@]3(F)[C@@H](O)CC2(C)[C@@]1(O)C(=O)COC(=O)C(C)(C)C (stereo not given in full)
active: [18] 6.7 nM [inconclusive]
not listed: [5] | [19]
inactive: all other assays above

C=CCCCCCCCCC(=O)OC
not listed: [5] | [19]
inactive: all other assays above
